{"source": "the supplement of paper PMC6897291", "note": "Structures can show the parent of a compound that is named as a salt."}
{"system": "RIVA", "assay": "growth inhibition by drug plus 177Lu-lilotomab satetraxetan (1 - RLU/untreated control) (fraction); higher = stronger inhibition", "details": "10 nM; time (day): 5; 177Lu-lilotomab satetraxetan 0.5 ug/ml", "summary_of_the_method": "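Growth inhibition was calculated from RealTime-Glo RLU against untreated no-drug wells. Values equal 1 − RLU/mean of 48 untreated no-drug wells per plate, read daily from day 3 after 1 h at 37°C. RIVA and U-2932 cells, with or without 18 h pretreatment by a radiolabelled anti-CD37 antibody conjugate (~600 MBq/mg; 0.5 µg/ml RIVA, 1 µg/ml U-2932), were washed and plated at 3,000 cells/well on compound-printed plates at 10/100 nM (RIVA) or 10/1,000 nM (U-2932).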"}
{"smiles": "COc1ccc(S(=O)(=O)Nc2cccnc2Nc2ccc(O)cc2)cc1", "growth inhibition by drug plus 177Lu-lilotomab satetraxetan": 0.525}
{"smiles": "C[C@]12CCC(=O)C=C1CC[C@@H]1[C@@H]2[C@@H](O)C[C@@]2(C)[C@H]1CC[C@]2(O)C(=O)CO", "note": "[Hydrocortisone (Cortisol)]", "growth inhibition by drug plus 177Lu-lilotomab satetraxetan": 0.597}
{"smiles": "COc1cc(OC2CCN(C)CC2)ccc1Nc1ncc2c(n1)n(C1CCCC1)c(=O)n2C", "growth inhibition by drug plus 177Lu-lilotomab satetraxetan": 0.601}
{"smiles": "Nc1nc(F)nc2c1ncn2[C@@H]1O[C@H](CO)[C@@H](O)[C@@H]1O", "note": "[Fludarabine (Fludara)]", "growth inhibition by drug plus 177Lu-lilotomab satetraxetan": 0.591}
{"smiles": "Nc1nc(Nc2ccc(S(N)(=O)=O)cc2)nn1C(=O)c1c(F)cccc1F", "growth inhibition by drug plus 177Lu-lilotomab satetraxetan": 0.536}
{"smiles": "Nc1ncn([C@@H]2O[C@H](CO)[C@@H](O)[C@H]2O)c(=O)n1", "note": "[Azacitidine (Vidaza)]", "growth inhibition by drug plus 177Lu-lilotomab satetraxetan": 0.506}
{"smiles": "COc1cc2nccc(Oc3ccc(NC(=O)NC4CC4)c(Cl)c3)c2cc1C(N)=O", "note": "[E7080 (Lenvatinib)]", "growth inhibition by drug plus 177Lu-lilotomab satetraxetan": 0.485}
{"smiles": "Nc1ccn([C@@H]2O[C@H](CO)[C@@H](O)[C@@H]2O)c(=O)n1", "note": "[Cytarabine]", "growth inhibition by drug plus 177Lu-lilotomab satetraxetan": 0.632}
{"smiles": "Nc1cccc2c1C(=O)N(C1CCC(=O)NC1=O)C2=O", "note": "(stereo not drawn) [Pomalidomide]", "growth inhibition by drug plus 177Lu-lilotomab satetraxetan": 0.549}
{"smiles": "CN(C)c1nc(N(C)C)nc(N(C)C)n1", "note": "[Altretamine (Hexalen)]", "growth inhibition by drug plus 177Lu-lilotomab satetraxetan": 0.481}
{"smiles": "Cc1[nH]c(/C=C2\\C(=O)Nc3ccc(S(=O)(=O)N(C)c4cccc(Cl)c4)cc32)c(C)c1C(=O)N1CCN(C)CC1", "growth inhibition by drug plus 177Lu-lilotomab satetraxetan": 0.543}
{"smiles": "O=C(O[C@@H]1Cc2c(O)cc(O)cc2O[C@@H]1c1cc(O)c(O)c(O)c1)c1cc(O)c(O)c(O)c1", "note": "[(-)-Epigallocatechin gallate]", "growth inhibition by drug plus 177Lu-lilotomab satetraxetan": 0.55}
{"smiles": "CCc1c2c(nc3ccc(OC(=O)N4CCC(N5CCCCC5)CC4)cc13)-c1cc3c(c(=O)n1C2)COC(=O)[C@]3(O)CC", "note": "[Irinotecan HCl Trihydrate (Campto)]", "growth inhibition by drug plus 177Lu-lilotomab satetraxetan": 0.475}
{"smiles": "S=C(NCc1ccc2c(c1)OCO2)N1CCN(c2ncnc3c2oc2ccccc23)CC1", "note": "[Amuvatinib (MP-470)]", "growth inhibition by drug plus 177Lu-lilotomab satetraxetan": 0.684}
{"smiles": "COc1ccc2c3n(c(=NC(=O)c4cccnc4)nc2c1OC)CCN3", "growth inhibition by drug plus 177Lu-lilotomab satetraxetan": 0.559}
{"smiles": "C#Cc1cccc(Nc2ncnc3cc(OCCOC)c(OCCOC)cc23)c1", "note": "[Erlotinib HCl]", "growth inhibition by drug plus 177Lu-lilotomab satetraxetan": 0.536}
{"smiles": "Cc1ccc(-c2cc(C(F)(F)F)nn2-c2ccc(S(N)(=O)=O)cc2)cc1", "note": "[Celecoxib]", "growth inhibition by drug plus 177Lu-lilotomab satetraxetan": 0.505}
{"smiles": "N#CC[C@H](C1CCCC1)n1cc(-c2ncnc3[nH]ccc23)cn1", "growth inhibition by drug plus 177Lu-lilotomab satetraxetan": 0.469}
{"smiles": "CCc1cncnc1N1CCN(Cc2nc3ccc(C(F)(F)F)cc3[nH]2)CC1", "growth inhibition by drug plus 177Lu-lilotomab satetraxetan": 0.59}
{"smiles": "CCN(CC)C(=S)SSC(=S)N(CC)CC", "note": "[Disulfiram (Antabuse)]", "growth inhibition by drug plus 177Lu-lilotomab satetraxetan": 0.548}
{"smiles": "CC(C)[C@H](C(=O)Nc1ccc(C(=O)NO)cc1)c1ccccc1", "growth inhibition by drug plus 177Lu-lilotomab satetraxetan": 0.602}
{"smiles": "CC(=O)O[C@]1(C(C)=O)CC[C@H]2[C@@H]3C=C(C)C4=CC(=O)CC[C@]4(C)[C@H]3CC[C@@]21C", "note": "[Megestrol Acetate]", "growth inhibition by drug plus 177Lu-lilotomab satetraxetan": 0.546}
{"smiles": "COc1cc2ncnc(Nc3cccc(Br)c3)c2cc1OC", "growth inhibition by drug plus 177Lu-lilotomab satetraxetan": 0.483}
{"smiles": "N#Cc1ccc(C(c2ccc(C#N)cc2)n2cncn2)cc1", "note": "[Letrozole]", "growth inhibition by drug plus 177Lu-lilotomab satetraxetan": 0.524}
{"smiles": "CC(=O)c1c(C)c2cnc(Nc3ccc(N4CCNCC4)cn3)nc2n(C2CCCC2)c1=O", "growth inhibition by drug plus 177Lu-lilotomab satetraxetan": 0.548}
{"smiles": "COc1cccc2c1C(=O)c1c(O)c3c(c(O)c1C2=O)C[C@@](O)(C(=O)CO)C[C@@H]3O[C@H]1C[C@H](N)[C@H](O)[C@H](C)O1", "note": "[Doxorubicin (Adriamycin)]", "growth inhibition by drug plus 177Lu-lilotomab satetraxetan": 0.909}
{"smiles": "CC(C)(C)c1[nH]cnc1/C=c1\\[nH]c(=O)/c(=C/c2ccccc2)[nH]c1=O", "note": "[NPI-2358 (Plinabulin)]", "growth inhibition by drug plus 177Lu-lilotomab satetraxetan": 0.548}
{"smiles": "COc1cc(Nc2ncc3c(n2)-c2ccc(Cl)cc2C(c2c(F)cccc2OC)=NC3)ccc1C(=O)O", "note": "[MLN8237 (Alisertib)]", "growth inhibition by drug plus 177Lu-lilotomab satetraxetan": 0.559}
{"smiles": "O=c1[nH]cc(F)c(=O)[nH]1", "note": "[Adrucil (Fluorouracil)]", "growth inhibition by drug plus 177Lu-lilotomab satetraxetan": 0.54}
{"smiles": "CC(C)c1ccc(Cn2ccc3c4c(N)nc(NC5CC5)nc4ccc32)cc1", "growth inhibition by drug plus 177Lu-lilotomab satetraxetan": 0.716}
{"smiles": "CC/C(=C(\\c1ccccc1)c1ccc(OCCN(C)C)cc1)c1ccccc1", "note": "[Tamoxifen Citrate (Nolvadex)]", "growth inhibition by drug plus 177Lu-lilotomab satetraxetan": 0.667}
{"smiles": "Cn1cc(C2=C(c3ccc(Cl)cc3Cl)C(=O)NC2=O)c2ccccc21", "growth inhibition by drug plus 177Lu-lilotomab satetraxetan": 0.546}
{"smiles": "c1ccc(-c2nn3c(c2-c2ccnc4cc(OCCN5CCOCC5)ccc24)CCC3)nc1", "growth inhibition by drug plus 177Lu-lilotomab satetraxetan": 0.585}
{"smiles": "O=C(NCCS(=O)(=O)c1ccc(C(F)(F)F)cn1)c1ccc(Cl)cc1", "growth inhibition by drug plus 177Lu-lilotomab satetraxetan": 0.579}
{"smiles": "Cc1ccc(S(=O)(=O)C=CC#N)cc1", "growth inhibition by drug plus 177Lu-lilotomab satetraxetan": 0.522}
{"smiles": "CCC1=C[C@@H]2CN(C1)Cc1c([nH]c3ccccc13)[C@@](C(=O)OC)(c1cc3c(cc1OC)N(C)[C@H]1[C@@](O)(C(=O)OC)[C@H](OC(C)=O)[C@]4(CC)C=CCN5CC[C@]31[C@@H]54)C2", "note": "[Vinorelbine (Navelbine)]", "growth inhibition by drug plus 177Lu-lilotomab satetraxetan": 0.961}
{"smiles": "Cc1cc(Nc2cc(N3CCN(C)CC3)nc(/C=C/c3ccccc3)n2)n[nH]1", "growth inhibition by drug plus 177Lu-lilotomab satetraxetan": 0.509}
{"smiles": "CN(N=O)C(=O)N[C@@H](C=O)[C@@H](O)[C@H](O)[C@H](O)CO", "note": "[Streptozotocin (Zanosar)]", "growth inhibition by drug plus 177Lu-lilotomab satetraxetan": 0.521}
